From PubChem BioAssay (NCI)
About 83,000 compounds went through this panel and 20% of them were active in at least one assay; those are over-represented in the sample as a whole.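 The test compound was applied at a single concentration to cells in 96-well plates for 48 hours, and percent growth was recorded.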 Activity calls are given as the source filed them. How the source made its calls: active means growth percent below 10; inactive means the rest.

Assays:
Assay in all cases: NCI-60 one-dose screen, 48 h (100 = growth as untreated, 0 = no growth, -100 = all killed)
Conditions in all cases: 10 µM unless noted
HCT-15 colon = tested on: HCT-15 colon
HT29 colon = tested on: HT29 colon
SNB-75 CNS = tested on: SNB-75 CNS
SNB-19 CNS = tested on: SNB-19 CNS
U251 CNS = tested on: U251 CNS
PC-3 prostate = tested on: PC-3 prostate
SK-MEL-5 melanoma = tested on: SK-MEL-5 melanoma
LOX IMVI melanoma = tested on: LOX IMVI melanoma
SK-MEL-28 melanoma = tested on: SK-MEL-28 melanoma
SK-MEL-2 melanoma = tested on: SK-MEL-2 melanoma
EKVX NSCLC = tested on: EKVX NSCLC
SN12C renal = tested on: SN12C renal
UO-31 renal = tested on: UO-31 renal
TK-10 renal = tested on: TK-10 renal
ACHN renal = tested on: ACHN renal
CAKI-1 renal = tested on: CAKI-1 renal
A498 renal = tested on: A498 renal
CCRF-CEM leukemia = tested on: CCRF-CEM leukemia
MOLT-4 leukemia = tested on: MOLT-4 leukemia

Measured: growth

CCOC(=O)C/C(=C\c1ccccc1)C(C)=O
inactive: HCT-15 colon 106% | HT29 colon 98.1% | SNB-75 CNS 101% | SNB-19 CNS 101% | U251 CNS 80.4% | PC-3 prostate 76.8% | SK-MEL-5 melanoma 106% | LOX IMVI melanoma 108% | SK-MEL-28 melanoma 111% | SK-MEL-2 melanoma 89.3% | EKVX NSCLC 102% | SN12C renal 105% | UO-31 renal 99.3% | TK-10 renal 96.3% | ACHN renal 107% | CAKI-1 renal 94.5% | A498 renal 114% | CCRF-CEM leukemia 90.3% | MOLT-4 leukemia 93.8%

Fc1ccc(Nc2nc(Nc3ccc(-c4nc5ccccc5[nH]4)cc3)nc(N3CCCC3)n2)cc1
active: HCT-15 colon -8.99% | LOX IMVI melanoma 3.18% | CCRF-CEM leukemia 5.35%
inactive: HT29 colon 36.1% | SNB-75 CNS 65.4% | SNB-19 CNS 103% | U251 CNS 55.8% | PC-3 prostate 33.8% | SK-MEL-5 melanoma 87% | SK-MEL-28 melanoma 47.7% | SK-MEL-2 melanoma 95.2% | EKVX NSCLC 71.9% | SN12C renal 81.2% | UO-31 renal 68.1% | TK-10 renal 151% | ACHN renal 73.1% | CAKI-1 renal 88% | A498 renal 75.3% | MOLT-4 leukemia 48.2%

Cc1cc(N=O)cc(C(C)(C)C)c1O
inactive: HCT-15 colon 101% | HT29 colon 85% | SNB-75 CNS 87.7% | SNB-19 CNS 98.7% | U251 CNS 88.6% | PC-3 prostate 74.5% | SK-MEL-5 melanoma 98.3% | LOX IMVI melanoma 98.3% | SK-MEL-28 melanoma 106% | SK-MEL-2 melanoma 85.2% | EKVX NSCLC 95.4% | SN12C renal 101% | UO-31 renal 92.3% | TK-10 renal 94.1% | ACHN renal 108% | CAKI-1 renal 86.1% | A498 renal 74.3% | CCRF-CEM leukemia 82.5% | MOLT-4 leukemia 94.2%

COc1cnc2c(c1)C(=O)c1c-2n(CCCNCCN2CCOCC2)c(=O)c2cc([N+](=O)[O-])ccc12
inactive: SNB-19 CNS 15.2% | PC-3 prostate 15.7% | SK-MEL-28 melanoma 47.5% | SK-MEL-2 melanoma 19% | EKVX NSCLC 15.8%
active: HCT-15 colon 0.784% | HT29 colon 1.17% | SNB-75 CNS -4.98% | U251 CNS -56.5% | SK-MEL-5 melanoma -87.8% | LOX IMVI melanoma -66.2% | SN12C renal 4.54% | UO-31 renal -85.8% | TK-10 renal -0.695% | ACHN renal -69.6% | CAKI-1 renal -29.5% | A498 renal -86.7% | CCRF-CEM leukemia 2.23% | MOLT-4 leukemia -1.41%

CCC(CC)C(=O)OC(C)COc1ccc(C(C)(C)C)cc1 (centres undefined)
inactive: HCT-15 colon 109% | HT29 colon 71.7% | SNB-75 CNS 94.8% | SNB-19 CNS 103% | U251 CNS 90.1% | PC-3 prostate 73.2% | SK-MEL-5 melanoma 98.7% | LOX IMVI melanoma 106% | SK-MEL-28 melanoma 101% | SK-MEL-2 melanoma 101% | EKVX NSCLC 105% | SN12C renal 99.4% | UO-31 renal 97.3% | TK-10 renal 97% | ACHN renal 102% | CAKI-1 renal 98.8% | A498 renal 87.8% | CCRF-CEM leukemia 93% | MOLT-4 leukemia 82.7%

CC(C)(C)c1nc(-c2ccc(O)c(O)c2)cs1
inactive: HCT-15 colon 36.3% | HT29 colon 92.6% | SNB-75 CNS 73.1% | SNB-19 CNS 72.1% | U251 CNS 46.9% | PC-3 prostate 54% | SK-MEL-5 melanoma 54.4% | LOX IMVI melanoma 63.5% | SK-MEL-28 melanoma 87.8% | SK-MEL-2 melanoma 93.3% | EKVX NSCLC 88.9% | SN12C renal 59.5% | UO-31 renal 39.5% | TK-10 renal 89.2% | ACHN renal 50% | CAKI-1 renal 54.8% | A498 renal 104% | CCRF-CEM leukemia 26.4% | MOLT-4 leukemia 44.1%

COc1ccc(/C=C/C(=O)NCCO)cc1
inactive: HCT-15 colon 98% | HT29 colon 96.1% | SNB-75 CNS 80.7% | SNB-19 CNS 111% | U251 CNS 94.8% | PC-3 prostate 91.8% | SK-MEL-5 melanoma 101% | LOX IMVI melanoma 95.9% | SK-MEL-28 melanoma 104% | SK-MEL-2 melanoma 103% | EKVX NSCLC 98.7% | SN12C renal 108% | UO-31 renal 84.6% | TK-10 renal 92% | ACHN renal 101% | CAKI-1 renal 90.8% | A498 renal 85% | CCRF-CEM leukemia 104% | MOLT-4 leukemia 101%

COc1ccc(-c2nc(Nc3ccc(-c4nc5ccccc5[nH]4)cc3)nc(N3CCOCC3)n2)cc1
active: HCT-15 colon -62.2% | HT29 colon -23.1% | SNB-75 CNS -19.2% | U251 CNS 6.38% | PC-3 prostate 2.31% | SK-MEL-5 melanoma -90.7% | LOX IMVI melanoma -75.6% | SK-MEL-28 melanoma -34% | SK-MEL-2 melanoma -19.2% | EKVX NSCLC 7.91% | UO-31 renal -43.5% | ACHN renal 9% | CAKI-1 renal -56.6% | A498 renal -32.1% | CCRF-CEM leukemia -1.84% | MOLT-4 leukemia 1.78%
inactive: SNB-19 CNS 17.5% | SN12C renal 40.8% | TK-10 renal 43.9%

Oc1ccc(Nc2ccccc2)cc1
active: CCRF-CEM leukemia 0.482%
inactive: HCT-15 colon 82.5% | HT29 colon 99.3% | SNB-75 CNS 85.5% | SNB-19 CNS 85.8% | U251 CNS 86% | PC-3 prostate 65.7% | SK-MEL-5 melanoma 83% | LOX IMVI melanoma 71.4% | SK-MEL-28 melanoma 102% | SK-MEL-2 melanoma 125% | EKVX NSCLC 81.6% | SN12C renal 90.3% | UO-31 renal 68.4% | TK-10 renal 117% | ACHN renal 46.9% | CAKI-1 renal 65.4% | A498 renal 87.4% | MOLT-4 leukemia 88.6%

C[C@@H]1CCCCCCCCC[C@H](O)C(=O)C[C@@H](SC[C@@H](O)C(=O)O)C(=O)O1
inactive: HCT-15 colon 87.3% | HT29 colon 82.1% | SNB-75 CNS 95.2% | SNB-19 CNS 102% | U251 CNS 89.4% | PC-3 prostate 83% | SK-MEL-5 melanoma 104% | LOX IMVI melanoma 71.8% | SK-MEL-28 melanoma 107% | SK-MEL-2 melanoma 100% | EKVX NSCLC 105% | SN12C renal 93.6% | UO-31 renal 87.2% | TK-10 renal 95.2% | ACHN renal 96.6% | CAKI-1 renal 102% | A498 renal 167% | CCRF-CEM leukemia 59.4% | MOLT-4 leukemia 70.2%

NNC(=O)c1nc2ccccc2[nH]1
inactive: HCT-15 colon 108% | HT29 colon 103% | SNB-75 CNS 97.4% | SNB-19 CNS 103% | U251 CNS 86.2% | PC-3 prostate 96.7% | SK-MEL-5 melanoma 103% | LOX IMVI melanoma 95.3% | SK-MEL-28 melanoma 111% | SK-MEL-2 melanoma 99.4% | EKVX NSCLC 102% | SN12C renal 102% | UO-31 renal 101% | TK-10 renal 111% | ACHN renal 107% | CAKI-1 renal 94.9% | A498 renal 96.2% | CCRF-CEM leukemia 109% | MOLT-4 leukemia 79.8%

Cc1ccc(N(CC(=O)Nc2ccc(S(=O)(=O)N3CCC(N4CCCC4)CC3)cc2)S(=O)(=O)c2ccc(Cl)cc2)cc1
active: HCT-15 colon -47.8% | HT29 colon -16.9% | U251 CNS -2.58% | SK-MEL-5 melanoma -97.6% | LOX IMVI melanoma -88.5% | SK-MEL-28 melanoma -68.3% | SN12C renal -35.7% | ACHN renal -38.4% | CCRF-CEM leukemia 3.02% | MOLT-4 leukemia 2.28%
inactive: SNB-75 CNS 62.7% | SNB-19 CNS 40.6% | PC-3 prostate 12% | SK-MEL-2 melanoma 91.9% | EKVX NSCLC 70.1% | UO-31 renal 38.1% | TK-10 renal 112% | CAKI-1 renal 18.2% | A498 renal 65.6%

COC(=O)[C@]12CC[C@@H](C)[C@H](C)[C@@H]1C1=CC[C@@H]3[C@@](C)(CC#N)C4=C(C[C@@]3(C)[C@]1(C)CC2)OC[C@]4(C)C=O
active: HCT-15 colon 0.689% | HT29 colon -20.7% | SNB-19 CNS 8.5% | U251 CNS -45.7% | PC-3 prostate 9.95% | SK-MEL-5 melanoma -89% | LOX IMVI melanoma -99% | SK-MEL-28 melanoma -19.6% | SK-MEL-2 melanoma -40.2% | EKVX NSCLC -11.8% | SN12C renal 1.64% | UO-31 renal 6.25% | TK-10 renal 3.82% | ACHN renal 7.19% | CAKI-1 renal 9.24% | A498 renal -91.7% | CCRF-CEM leukemia 1.66% | MOLT-4 leukemia 2.4%
inactive: SNB-75 CNS 19.3%

O=C1Nc2ccccc2/C1=C/c1cn(CCCn2c3ccccc3c(=O)c3ccccc32)c2ccccc12
inactive: HCT-15 colon 82.3% | HT29 colon 91.8% | SNB-75 CNS 69.7% | SNB-19 CNS 98.2% | U251 CNS 93.3% | PC-3 prostate 62.5% | SK-MEL-5 melanoma 74.7% | LOX IMVI melanoma 86% | SK-MEL-28 melanoma 107% | SK-MEL-2 melanoma 84.4% | EKVX NSCLC 60.3% | SN12C renal 92% | UO-31 renal 44.6% | TK-10 renal 140% | ACHN renal 89% | A498 renal 112% | CCRF-CEM leukemia 98.4% | MOLT-4 leukemia 77.7%

O=C1c2ccccc2NC(c2cn(-c3ccccc3)nc2-c2cccs2)N1Cc1ccccc1 (centres undefined)
inactive: HCT-15 colon 77.7% | HT29 colon 75% | SNB-75 CNS 87.7% | SNB-19 CNS 95.4% | U251 CNS 86.9% | PC-3 prostate 64.8% | SK-MEL-5 melanoma 80.9% | LOX IMVI melanoma 62.1% | SK-MEL-28 melanoma 97.3% | SK-MEL-2 melanoma 74% | EKVX NSCLC 72.1% | SN12C renal 90.8% | UO-31 renal 57.5% | TK-10 renal 91.1% | ACHN renal 86.2% | A498 renal 84% | CCRF-CEM leukemia 95.6% | MOLT-4 leukemia 55.1%

Cc1cccc(C)c1NC(=O)CSC(=S)N1CCCCC1
inactive: HCT-15 colon 105% | HT29 colon 103% | SNB-75 CNS 96% | SNB-19 CNS 111% | U251 CNS 105% | PC-3 prostate 97.6% | SK-MEL-5 melanoma 112% | LOX IMVI melanoma 98.2% | SK-MEL-28 melanoma 105% | SK-MEL-2 melanoma 97.6% | EKVX NSCLC 97.2% | SN12C renal 110% | UO-31 renal 85.6% | TK-10 renal 89% | ACHN renal 101% | A498 renal 99.3% | CCRF-CEM leukemia 101% | MOLT-4 leukemia 87.8%

C=C1C(=O)O[C@H]2[C@H]1CC/C(COC(=O)NCc1c[nH]c3ccccc13)=C\CC[C@@]1(C)O[C@@H]21
active: HCT-15 colon 4.35% | HT29 colon 8.59% | UO-31 renal -62.7% | ACHN renal -36.2% | CCRF-CEM leukemia 7.29% | MOLT-4 leukemia 1.16%
inactive: SNB-75 CNS 72.1% | SNB-19 CNS 69.4% | U251 CNS 82.8% | PC-3 prostate 50.4% | SK-MEL-5 melanoma 45.2% | LOX IMVI melanoma 16.4% | SK-MEL-28 melanoma 33.9% | SK-MEL-2 melanoma 70.5% | EKVX NSCLC 84.2% | SN12C renal 44.4% | TK-10 renal 34.3% | A498 renal 102%
